The values that follow come from PubChem BioAssay (NCI).

Common to all, as to experiment: NCI-60 one-dose screen, 48 h (100 = growth as untreated, 0 = no growth, -100 = all killed)
In one experiment the test system is HCT-15 colon. As to conditions: 10 µM unless noted.
A further experiment deals with HT29 colon. As to conditions: 10 µM unless noted.
The next experiment concerns SNB-75 CNS. As to conditions: 10 µM unless noted.
The next experiment concerns SNB-19 CNS. The note with it: 10 µM unless noted.
Another experiment deals with U251 CNS. The note with it: 10 µM unless noted.
The test system of the next experiment is PC-3 prostate. The note with it: 10 µM unless noted.
In a further experiment the test system is SK-MEL-5 melanoma. As to conditions: 10 µM unless noted.
The test system of another experiment is UACC-62 melanoma. The note with it: 10 µM unless noted.
The next experiment deals with LOX IMVI melanoma. The note with it: 10 µM unless noted.
A further experiment deals with SK-MEL-28 melanoma. As to conditions: 10 µM unless noted.
The test system of a further experiment is SK-MEL-2 melanoma. As to conditions: 10 µM unless noted.
In the next experiment the test system is EKVX NSCLC. The note with it: 10 µM.
In the next experiment the test system is SN12C renal. As to conditions: 10 µM unless noted.
The test system of the next experiment is UO-31 renal. As to conditions: 10 µM unless noted.
Another experiment deals with TK-10 renal. The note with it: 10 µM unless noted.
For the next experiment, the system named is ACHN renal. As to conditions: 10 µM unless noted.
The next experiment has as its system CAKI-1 renal. The note with it: 10 µM unless noted.
Another experiment deals with A498 renal. The note with it: 10 µM unless noted.
The next experiment has as its system CCRF-CEM leukemia. As to conditions: 10 µM.
Another experiment deals with MOLT-4 leukemia. As to conditions: 10 µM unless noted.

Structures are written as SMILES. Compounds without any hit were thinned out: in the full panel of roughly 83,000, 20% have a hit.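 A percent growth of 40 corresponds to 60% growth inhibition; 0 means no net growth; -100 means all cells died. Active threshold: below 10.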 Unmarked numbers belong to inactive results. The source made the active and inactive calls.

In the case of `O=C(N/N=C/c1ccccc1Cl)c1cccc2ccccc12`, the growth is 102% in the experiment on HCT-15 colon; 105% in the experiment on HT29 colon; 83.1% in the experiment on SNB-75 CNS; 98.3% in the experiment with SNB-19 CNS; 98.4% with U251 CNS; 99.6% in the experiment with PC-3 prostate. In addition, the growth in the experiment with SK-MEL-5 melanoma is 104%; with UACC-62 melanoma it was 99.8%; in the experiment with LOX IMVI melanoma, 103%; with SK-MEL-28 melanoma, 95.4%; in the experiment with SK-MEL-2 melanoma, 108%; in the experiment on EKVX NSCLC, 99.6%. Besides, the growth is 94.9% with SN12C renal; 91.5% in the experiment with UO-31 renal; 113% in the experiment on TK-10 renal; 105% in the experiment on ACHN renal; 96.8% with CAKI-1 renal; 85.4% in the experiment on A498 renal. The growth in the experiment with CCRF-CEM leukemia was 88.3%.
On to `COc1cccc2c1n([O-])c1cccc(OC)c1[n+]2=O`, for which the growth in the experiment with HCT-15 colon is 87.6%; with HT29 colon, 73.5%; with SNB-75 CNS it was 87%; in the experiment with SNB-19 CNS it was 80.4%; in the experiment with U251 CNS it was 80%; in the experiment with PC-3 prostate, 57.8%. Further, the growth was 72.6% in the experiment on SK-MEL-5 melanoma; 84.5% in the experiment with UACC-62 melanoma; 64.8% with LOX IMVI melanoma; 72.1% with SK-MEL-28 melanoma; 71.5% in the experiment with SK-MEL-2 melanoma; 45.6% with EKVX NSCLC. Also, the growth was 83.3% in the experiment with SN12C renal; 60.6% in the experiment with UO-31 renal; 59.8% with TK-10 renal; 72.3% with ACHN renal; 304% in the experiment with CAKI-1 renal; 106% in the experiment on A498 renal. Moreover, the values for the growth in the experiment on CCRF-CEM leukemia and in the experiment with MOLT-4 leukemia were 9.03% (active) and 26.3%, respectively.
Consider `C/C(=N\Nc1ccc(Cl)cn1)c1ccccn1`, for which the growth in the experiment with HCT-15 colon was 15.5%; in the experiment on HT29 colon, 16.7%; in the experiment with SNB-75 CNS, 31.5%; with SNB-19 CNS it was 21.5%; with U251 CNS it was 7.65% (active); in the experiment on PC-3 prostate it was 20.9%. Besides, the growth in the experiment on SK-MEL-5 melanoma was -61.9% (active); with UACC-62 melanoma, -28.3% (active); with LOX IMVI melanoma, 1.48% (active); with SK-MEL-28 melanoma it was 13.5%; in the experiment with SK-MEL-2 melanoma, 28.3%; in the experiment on EKVX NSCLC, 8.35% (active). Also, the growth in the experiment on SN12C renal is 15.3%; in the experiment with UO-31 renal, -2.91% (active); in the experiment with TK-10 renal it was 33.6%; in the experiment on ACHN renal, 2.81% (active); in the experiment with CAKI-1 renal it was 5.04% (active); in the experiment with A498 renal it was -25.2% (active). Moreover, the growth in the experiment with CCRF-CEM leukemia was 2.72% (active).
`COc1ccccc1Cn1cc2c(c1)-c1oncc1CC2`: the growth in the experiment on HCT-15 colon is 15.7%; in the experiment on HT29 colon, 9.87% (active); in the experiment with SNB-75 CNS, 13.7%; in the experiment on SNB-19 CNS, 38.3%; in the experiment on U251 CNS, 28.4%; in the experiment on PC-3 prostate, 25.4%. The growth in the experiment on SK-MEL-5 melanoma is 18%; in the experiment on UACC-62 melanoma, 54.6%; in the experiment with LOX IMVI melanoma it was 37.5%; in the experiment on SK-MEL-28 melanoma, 55.3%; with SK-MEL-2 melanoma it was 35.6%; in the experiment with EKVX NSCLC it was 20.8%. For the same compound, the growth with SN12C renal was 39%; in the experiment on UO-31 renal it was 31.6%; in the experiment with TK-10 renal, 65.6%; in the experiment with ACHN renal, 55.5%; with CAKI-1 renal, 9.72% (active); in the experiment on A498 renal it was 29.2%. Further, the results for the growth in the experiment with CCRF-CEM leukemia and in the experiment with MOLT-4 leukemia were 17.6% and 25.6%, respectively.
Consider `c1cc(C2CCCCC2)ccc1OCCCCCCN1CCNCC1`, for which the growth in the experiment with HCT-15 colon is -64.5% (active); with HT29 colon, 4.38% (active); in the experiment with SNB-75 CNS, 31.2%; in the experiment on SNB-19 CNS it was 57.6%; in the experiment on U251 CNS it was -8.72% (active); in the experiment on PC-3 prostate, 27.5%. For the same compound, the growth with SK-MEL-5 melanoma was 34.4%; in the experiment with UACC-62 melanoma, 70.3%; in the experiment with LOX IMVI melanoma it was -90.5% (active); in the experiment with SK-MEL-28 melanoma, 60.1%; in the experiment with SK-MEL-2 melanoma, 87.8%; with EKVX NSCLC, 90.5%. The growth is 59.1% in the experiment on SN12C renal; 56.6% in the experiment with UO-31 renal; 57% in the experiment on TK-10 renal; -7.79% (active) with ACHN renal; 55.7% in the experiment with CAKI-1 renal; 61.5% in the experiment on A498 renal. Also, the growth with CCRF-CEM leukemia is -51.7% (active); in the experiment on MOLT-4 leukemia it was -48.5% (active).
With `O=S(=O)(Cc1cccc2c(CS(=O)(=O)c3ccc(Cl)cc3)cccc12)c1ccc(Cl)cc1`, the growth is 92.8% in the experiment with HCT-15 colon; 93.7% in the experiment on HT29 colon; 88.1% in the experiment on SNB-75 CNS; 104% in the experiment with SNB-19 CNS; 104% with U251 CNS; 92% in the experiment with PC-3 prostate. The growth is 92.3% with SK-MEL-5 melanoma; 98.3% with UACC-62 melanoma; 94.1% in the experiment on LOX IMVI melanoma; 107% in the experiment with SK-MEL-28 melanoma; 98.8% in the experiment on SK-MEL-2 melanoma; 82.4% in the experiment with EKVX NSCLC. Besides, the growth was 98.6% in the experiment on SN12C renal; 106% with UO-31 renal; 113% with TK-10 renal; 96.7% in the experiment with ACHN renal; 73% in the experiment with CAKI-1 renal; 109% in the experiment on A498 renal. Further, the growth in the experiment on CCRF-CEM leukemia is 90.7%; with MOLT-4 leukemia it was 95.5%.
On to `CCOP1(=O)CC(C)=C(Cl)C(P(=O)(O)O)C1` (stereo not drawn), for which the growth in the experiment on HCT-15 colon was 98.3%; in the experiment on HT29 colon, 104%; with SNB-75 CNS, 82.4%; in the experiment on SNB-19 CNS it was 106%; in the experiment with U251 CNS it was 99.7%; with PC-3 prostate it was 95.6%. Besides, the growth was 109% in the experiment with SK-MEL-5 melanoma; 95.5% with UACC-62 melanoma; 94.1% in the experiment on LOX IMVI melanoma; 93.7% in the experiment with SK-MEL-28 melanoma; 109% in the experiment with SK-MEL-2 melanoma; 102% with EKVX NSCLC. Moreover, the growth is 99.3% with SN12C renal; 42.5% in the experiment with UO-31 renal; 117% in the experiment on TK-10 renal; 101% with ACHN renal; 110% in the experiment on CAKI-1 renal; 113% in the experiment on A498 renal. Besides, the growth in the experiment on CCRF-CEM leukemia was -35.6% (active); in the experiment with MOLT-4 leukemia, 89.9%.
As to `COC(=O)c1ccc2[nH]c(O)c(C(=Nc3ccc(N(C)C(=O)CN4CCN(C)CC4)cc3)c3ccc([N+](=O)[O-])cc3)c2c1`, the growth with HCT-15 colon is 73%; in the experiment on HT29 colon it was 38%; in the experiment with SNB-75 CNS it was 54.7%; with SNB-19 CNS it was 80.1%; in the experiment on U251 CNS, 42.6%; in the experiment with PC-3 prostate it was 35.1%. Moreover, the growth in the experiment on SK-MEL-5 melanoma was 49.4%; in the experiment with UACC-62 melanoma, 52.7%; with LOX IMVI melanoma it was 46.2%; in the experiment with SK-MEL-28 melanoma, 64.9%; in the experiment on SK-MEL-2 melanoma it was 43.2%; in the experiment with EKVX NSCLC, 88.1%. The growth was 27.4% in the experiment with SN12C renal; 65.6% with UO-31 renal; 72.2% with TK-10 renal; 54.3% in the experiment on ACHN renal; 19% in the experiment with CAKI-1 renal; 25.9% with A498 renal. Besides, the growth is 21.2% in the experiment with CCRF-CEM leukemia and 8.41% (active) with MOLT-4 leukemia.
